Paper PMC7862700, “An all-to-all approach to the identification of sequence-specific readers for epigenetic DNA modifications on cytosine”

What was measured:
Assay in all cases: DAPPL (digital affinity profiling via proximity ligation, sequencing); 10 mM Tris-HCl pH 7.5, 50 mM NaCl, 1 mM DTT, 4% glycerol, room temperature, 30 min; GST-TFs on glutathione beads, 16-mer random dsDNA library, 0.1% formaldehyde crosslink after washing; high values mean tight binding
FEV = molecular target: T1, FEV (Homo sapiens, UniProt Q99581 1-238); settings: protein: recombinant; tags: N-terminal GST; dsDNA, one strand shown
T1 sequence: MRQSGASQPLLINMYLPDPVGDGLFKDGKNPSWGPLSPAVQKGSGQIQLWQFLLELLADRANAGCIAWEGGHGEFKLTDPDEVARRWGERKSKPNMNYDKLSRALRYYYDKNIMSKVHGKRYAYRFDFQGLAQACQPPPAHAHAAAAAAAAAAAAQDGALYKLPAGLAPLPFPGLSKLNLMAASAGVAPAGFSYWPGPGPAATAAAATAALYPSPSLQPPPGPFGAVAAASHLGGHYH
Summary of the method: (§1)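 The binding signal reported is, for every hexamer, its read frequency for a factor over its read frequency for the tag-only sample. Reads came from pools of yeast-expressed, GST-fused human transcription factors on glutathione beads, barcoded with DNA and mixed with that sample, which were incubated with 200 nmole of a random double-stranded 16-mer DNA library in Tris/NaCl/DTT/glycerol buffer at room temperature for 30 min. After washing, the pools were crosslinked with 0.1% formaldehyde, proximity-ligated with BsaI/T4 ligase for 1 h at 37 °C, PCR-amplified and sequenced on an Illumina NextSeq500.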

ETV5 = ETV5 (Homo sapiens, UniProt P41161 1-510); settings: protein: recombinant; tags: N-terminal GST; dsDNA, one strand shown
Chain of ETV5 (P41161 whole entry): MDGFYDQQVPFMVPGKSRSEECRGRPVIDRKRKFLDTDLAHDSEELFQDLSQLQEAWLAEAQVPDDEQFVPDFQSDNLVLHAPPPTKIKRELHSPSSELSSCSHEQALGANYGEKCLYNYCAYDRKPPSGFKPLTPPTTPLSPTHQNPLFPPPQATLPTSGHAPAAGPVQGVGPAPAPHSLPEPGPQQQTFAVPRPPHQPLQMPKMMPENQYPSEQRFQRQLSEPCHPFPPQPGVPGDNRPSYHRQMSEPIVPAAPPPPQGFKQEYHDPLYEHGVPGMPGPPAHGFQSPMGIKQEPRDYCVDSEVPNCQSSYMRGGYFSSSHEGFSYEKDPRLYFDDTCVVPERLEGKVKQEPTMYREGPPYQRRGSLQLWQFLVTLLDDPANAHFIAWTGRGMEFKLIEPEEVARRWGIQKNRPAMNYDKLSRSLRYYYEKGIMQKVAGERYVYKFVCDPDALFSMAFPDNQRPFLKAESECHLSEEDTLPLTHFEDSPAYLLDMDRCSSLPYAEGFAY
Summary of the method: as §1

HSF1 = HSF1 (Homo sapiens, UniProt Q00613 1-529); settings: protein: recombinant; tags: N-terminal GST; chain copies: 3; dsDNA, one strand shown
Chain of HSF1 (Q00613 whole entry): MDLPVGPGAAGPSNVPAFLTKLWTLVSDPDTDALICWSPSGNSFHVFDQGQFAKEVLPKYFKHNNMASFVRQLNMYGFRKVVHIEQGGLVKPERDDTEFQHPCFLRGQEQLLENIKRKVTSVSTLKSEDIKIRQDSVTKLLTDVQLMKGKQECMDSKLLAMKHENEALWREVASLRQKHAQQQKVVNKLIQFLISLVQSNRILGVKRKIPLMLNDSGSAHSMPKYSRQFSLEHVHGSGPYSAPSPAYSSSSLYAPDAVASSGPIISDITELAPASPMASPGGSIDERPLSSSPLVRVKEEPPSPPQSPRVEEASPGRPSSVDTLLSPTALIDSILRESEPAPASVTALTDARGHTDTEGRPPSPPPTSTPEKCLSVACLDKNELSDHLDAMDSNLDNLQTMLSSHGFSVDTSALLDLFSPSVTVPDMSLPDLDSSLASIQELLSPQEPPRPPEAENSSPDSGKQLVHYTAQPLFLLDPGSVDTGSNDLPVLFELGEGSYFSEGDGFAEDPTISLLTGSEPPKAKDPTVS
Summary of the method: as §1

SPIC = molecular target: T2, SPIC (Homo sapiens, UniProt Q8N5J4 1-248); settings: protein: recombinant; tags: N-terminal GST; dsDNA, one strand shown
T2 sequence: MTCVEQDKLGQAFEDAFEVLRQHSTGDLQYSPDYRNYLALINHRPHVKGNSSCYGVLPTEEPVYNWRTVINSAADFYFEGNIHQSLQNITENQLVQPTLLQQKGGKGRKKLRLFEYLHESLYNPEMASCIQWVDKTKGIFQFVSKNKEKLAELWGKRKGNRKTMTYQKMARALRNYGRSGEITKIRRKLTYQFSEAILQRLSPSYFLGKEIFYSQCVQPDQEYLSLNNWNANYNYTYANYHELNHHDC
Summary of the method: as §1

ELF4 = ELF4 (Homo sapiens, UniProt Q99607 1-663); settings: protein: recombinant; tags: N-terminal GST; dsDNA, one strand shown
Chain of ELF4 (Q99607 whole entry): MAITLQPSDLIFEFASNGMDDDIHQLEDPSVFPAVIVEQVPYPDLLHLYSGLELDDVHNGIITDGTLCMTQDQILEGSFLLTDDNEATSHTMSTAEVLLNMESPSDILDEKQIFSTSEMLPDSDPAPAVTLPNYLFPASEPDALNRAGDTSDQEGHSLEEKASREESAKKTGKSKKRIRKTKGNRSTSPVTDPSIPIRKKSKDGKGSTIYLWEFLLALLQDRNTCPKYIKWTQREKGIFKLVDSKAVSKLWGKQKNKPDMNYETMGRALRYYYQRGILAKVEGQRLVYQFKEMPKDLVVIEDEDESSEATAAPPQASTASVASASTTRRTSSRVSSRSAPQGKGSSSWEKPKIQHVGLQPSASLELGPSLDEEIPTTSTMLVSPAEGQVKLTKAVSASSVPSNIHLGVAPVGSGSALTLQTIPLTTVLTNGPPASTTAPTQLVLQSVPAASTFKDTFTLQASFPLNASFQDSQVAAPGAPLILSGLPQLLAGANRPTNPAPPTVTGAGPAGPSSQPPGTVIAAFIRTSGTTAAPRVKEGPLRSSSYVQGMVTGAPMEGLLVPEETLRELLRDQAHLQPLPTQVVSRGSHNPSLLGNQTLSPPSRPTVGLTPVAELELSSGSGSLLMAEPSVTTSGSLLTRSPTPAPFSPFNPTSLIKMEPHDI
Summary of the method: as §1

ELK4 = molecular target: T3, ELK4 (Homo sapiens, UniProt P28324-2 1-405); settings: protein: recombinant; tags: N-terminal GST; dsDNA, one strand shown
T3 sequence: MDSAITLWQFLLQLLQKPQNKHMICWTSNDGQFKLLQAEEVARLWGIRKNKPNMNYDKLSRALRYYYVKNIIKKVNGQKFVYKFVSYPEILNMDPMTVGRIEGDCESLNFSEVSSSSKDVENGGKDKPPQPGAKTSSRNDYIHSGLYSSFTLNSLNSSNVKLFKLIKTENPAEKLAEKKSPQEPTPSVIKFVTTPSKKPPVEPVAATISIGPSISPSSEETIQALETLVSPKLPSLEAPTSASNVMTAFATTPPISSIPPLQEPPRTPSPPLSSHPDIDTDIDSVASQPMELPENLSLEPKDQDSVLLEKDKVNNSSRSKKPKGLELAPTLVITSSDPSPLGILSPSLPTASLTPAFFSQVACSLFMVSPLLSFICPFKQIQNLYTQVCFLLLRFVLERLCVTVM
Summary of the method: as §1

ETV2 = molecular target: T4, ETV2 (Homo sapiens, UniProt O00321 1-342); settings: protein: recombinant; tags: N-terminal GST; dsDNA, one strand shown
T4 sequence: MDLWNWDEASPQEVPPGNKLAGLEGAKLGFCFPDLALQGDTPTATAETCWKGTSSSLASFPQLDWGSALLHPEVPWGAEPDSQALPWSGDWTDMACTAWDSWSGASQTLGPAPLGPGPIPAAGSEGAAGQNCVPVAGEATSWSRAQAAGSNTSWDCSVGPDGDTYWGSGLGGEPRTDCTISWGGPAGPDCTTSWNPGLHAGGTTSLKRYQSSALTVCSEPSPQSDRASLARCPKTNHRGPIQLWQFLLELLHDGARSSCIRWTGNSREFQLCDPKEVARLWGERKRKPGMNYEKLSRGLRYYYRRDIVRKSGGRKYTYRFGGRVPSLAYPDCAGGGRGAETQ
Summary of the method: as §1

ELF3 = molecular target: T5, ELF3 (Homo sapiens, UniProt P78545 1-371); settings: protein: recombinant; tags: N-terminal GST; dsDNA, one strand shown
T5 sequence: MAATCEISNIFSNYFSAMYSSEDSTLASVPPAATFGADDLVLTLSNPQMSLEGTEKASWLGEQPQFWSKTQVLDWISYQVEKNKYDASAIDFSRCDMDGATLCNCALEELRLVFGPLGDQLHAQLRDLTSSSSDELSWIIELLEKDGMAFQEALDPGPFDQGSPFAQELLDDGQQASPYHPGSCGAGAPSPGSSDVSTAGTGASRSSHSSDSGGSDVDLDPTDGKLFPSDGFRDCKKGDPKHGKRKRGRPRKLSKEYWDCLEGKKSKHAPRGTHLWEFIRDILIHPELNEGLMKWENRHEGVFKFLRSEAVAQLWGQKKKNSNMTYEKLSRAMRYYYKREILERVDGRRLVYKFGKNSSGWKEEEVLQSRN
Summary of the method: as §1

CRX = CRX (Homo sapiens, UniProt O43186 1-299); settings: protein: recombinant; tags: N-terminal GST; dsDNA, one strand shown
Chain of CRX (O43186 whole entry): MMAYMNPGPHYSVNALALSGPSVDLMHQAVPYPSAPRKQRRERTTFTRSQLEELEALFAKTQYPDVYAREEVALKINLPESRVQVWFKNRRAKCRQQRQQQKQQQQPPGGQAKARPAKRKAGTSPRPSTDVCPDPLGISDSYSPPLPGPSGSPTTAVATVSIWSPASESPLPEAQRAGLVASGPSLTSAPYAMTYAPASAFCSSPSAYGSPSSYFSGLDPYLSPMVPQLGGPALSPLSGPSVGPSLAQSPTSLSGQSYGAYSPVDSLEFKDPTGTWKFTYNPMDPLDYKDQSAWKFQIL
Summary of the method: as §1

ETV1 = ETV1 (Homo sapiens, UniProt P50549 1-477); settings: protein: recombinant; tags: N-terminal GST; dsDNA, one strand shown
Chain of ETV1 (P50549 whole entry): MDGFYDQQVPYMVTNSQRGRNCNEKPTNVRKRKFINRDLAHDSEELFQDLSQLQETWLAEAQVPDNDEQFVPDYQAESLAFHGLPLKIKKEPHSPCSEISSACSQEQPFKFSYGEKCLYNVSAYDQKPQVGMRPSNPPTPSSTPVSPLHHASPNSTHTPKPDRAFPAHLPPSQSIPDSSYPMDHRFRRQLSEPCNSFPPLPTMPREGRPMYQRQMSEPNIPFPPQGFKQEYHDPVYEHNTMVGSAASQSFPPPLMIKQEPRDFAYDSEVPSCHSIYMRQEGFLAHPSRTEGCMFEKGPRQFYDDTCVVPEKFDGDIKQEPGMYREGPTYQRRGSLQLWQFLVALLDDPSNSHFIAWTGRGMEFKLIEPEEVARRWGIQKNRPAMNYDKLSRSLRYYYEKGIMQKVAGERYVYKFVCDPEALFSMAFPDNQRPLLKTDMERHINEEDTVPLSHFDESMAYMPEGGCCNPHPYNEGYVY
Summary of the method: as §1

ERF = molecular target: T6, ERF (Homo sapiens, UniProt P50548 1-548); settings: protein: recombinant; tags: N-terminal GST; dsDNA, one strand shown
T6 sequence: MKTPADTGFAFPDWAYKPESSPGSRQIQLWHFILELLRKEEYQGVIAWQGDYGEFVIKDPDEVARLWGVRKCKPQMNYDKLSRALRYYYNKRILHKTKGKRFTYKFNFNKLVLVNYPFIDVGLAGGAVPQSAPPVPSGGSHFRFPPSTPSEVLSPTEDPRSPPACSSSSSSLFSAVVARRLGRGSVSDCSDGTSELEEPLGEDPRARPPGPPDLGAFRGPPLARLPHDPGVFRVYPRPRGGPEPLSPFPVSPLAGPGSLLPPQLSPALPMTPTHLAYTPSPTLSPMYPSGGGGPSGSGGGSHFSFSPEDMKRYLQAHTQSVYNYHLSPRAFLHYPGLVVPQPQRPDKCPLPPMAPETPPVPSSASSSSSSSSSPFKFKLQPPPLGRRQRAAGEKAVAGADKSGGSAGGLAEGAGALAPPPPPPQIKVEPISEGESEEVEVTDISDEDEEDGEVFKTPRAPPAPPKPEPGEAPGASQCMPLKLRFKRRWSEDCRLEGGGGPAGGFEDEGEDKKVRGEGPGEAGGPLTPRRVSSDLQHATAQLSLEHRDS
Summary of the method: as §1

ETV3L = molecular target: T7, ETV3L (Homo sapiens, UniProt Q6ZN32 1-361); settings: protein: recombinant; tags: N-terminal GST; dsDNA, one strand shown
T7 sequence: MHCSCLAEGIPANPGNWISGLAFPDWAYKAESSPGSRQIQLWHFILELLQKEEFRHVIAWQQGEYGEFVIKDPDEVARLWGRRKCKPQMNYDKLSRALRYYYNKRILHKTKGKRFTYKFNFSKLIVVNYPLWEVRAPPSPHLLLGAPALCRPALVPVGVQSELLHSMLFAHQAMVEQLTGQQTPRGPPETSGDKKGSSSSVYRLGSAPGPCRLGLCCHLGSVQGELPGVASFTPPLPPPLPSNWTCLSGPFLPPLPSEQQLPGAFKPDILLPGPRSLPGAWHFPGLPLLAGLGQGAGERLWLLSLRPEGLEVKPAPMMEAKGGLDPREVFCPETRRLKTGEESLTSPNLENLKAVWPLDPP
Summary of the method: as §1

ETS2 = molecular target: T8, ETS2 (Homo sapiens, UniProt P15036 1-469); settings: protein: recombinant; tags: N-terminal GST; dsDNA, one strand shown
T8 sequence: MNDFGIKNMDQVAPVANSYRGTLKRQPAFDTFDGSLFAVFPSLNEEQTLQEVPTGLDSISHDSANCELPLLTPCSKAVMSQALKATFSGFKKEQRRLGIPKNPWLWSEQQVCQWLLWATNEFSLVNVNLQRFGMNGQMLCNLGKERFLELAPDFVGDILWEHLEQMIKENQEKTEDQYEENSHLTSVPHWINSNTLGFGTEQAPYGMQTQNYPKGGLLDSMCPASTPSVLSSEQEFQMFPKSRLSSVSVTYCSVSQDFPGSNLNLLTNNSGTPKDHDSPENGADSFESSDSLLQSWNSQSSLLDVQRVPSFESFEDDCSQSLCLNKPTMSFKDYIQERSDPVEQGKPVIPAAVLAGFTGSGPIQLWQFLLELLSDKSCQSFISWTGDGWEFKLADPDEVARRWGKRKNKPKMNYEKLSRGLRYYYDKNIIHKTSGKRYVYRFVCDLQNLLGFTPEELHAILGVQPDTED
Summary of the method: as §1

SPDEF = molecular target: T9, SPDEF (Homo sapiens, UniProt O95238 1-335); settings: protein: recombinant; tags: N-terminal GST; dsDNA, one strand shown
T9 sequence: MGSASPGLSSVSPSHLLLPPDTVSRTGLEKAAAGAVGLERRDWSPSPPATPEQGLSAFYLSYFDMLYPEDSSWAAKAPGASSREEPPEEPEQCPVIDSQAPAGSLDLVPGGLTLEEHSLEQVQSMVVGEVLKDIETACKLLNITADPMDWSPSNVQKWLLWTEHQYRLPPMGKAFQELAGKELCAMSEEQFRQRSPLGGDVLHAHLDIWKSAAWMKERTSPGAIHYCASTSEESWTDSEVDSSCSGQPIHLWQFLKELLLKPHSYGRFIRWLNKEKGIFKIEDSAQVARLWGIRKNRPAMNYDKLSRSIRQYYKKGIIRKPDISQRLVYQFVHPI
Summary of the method: as §1

ETV7 = molecular target: T10, ETV7 (Homo sapiens, UniProt Q9Y603 1-341); settings: protein: recombinant; tags: N-terminal GST; dsDNA, one strand shown
T10 sequence: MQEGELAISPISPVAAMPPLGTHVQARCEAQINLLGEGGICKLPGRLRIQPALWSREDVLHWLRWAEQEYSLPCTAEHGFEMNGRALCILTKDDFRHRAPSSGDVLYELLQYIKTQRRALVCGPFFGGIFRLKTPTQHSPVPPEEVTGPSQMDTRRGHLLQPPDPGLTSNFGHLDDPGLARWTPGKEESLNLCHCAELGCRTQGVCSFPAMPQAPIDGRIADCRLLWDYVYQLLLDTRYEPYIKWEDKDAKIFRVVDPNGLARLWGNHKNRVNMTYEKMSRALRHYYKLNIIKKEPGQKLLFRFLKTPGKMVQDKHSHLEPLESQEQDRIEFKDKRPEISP
Summary of the method: as §1

ELF5 = molecular target: T11, ELF5 (Homo sapiens, UniProt Q9UKW6-2 1-255); settings: protein: recombinant; tags: N-terminal GST; dsDNA, one strand shown
T11 sequence: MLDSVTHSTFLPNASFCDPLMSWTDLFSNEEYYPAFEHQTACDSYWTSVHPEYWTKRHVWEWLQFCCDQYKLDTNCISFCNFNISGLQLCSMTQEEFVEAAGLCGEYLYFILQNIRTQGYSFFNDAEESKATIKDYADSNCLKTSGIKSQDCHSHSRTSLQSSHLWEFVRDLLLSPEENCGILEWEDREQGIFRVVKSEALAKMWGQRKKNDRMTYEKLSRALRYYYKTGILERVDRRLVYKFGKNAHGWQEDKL
Summary of the method: as §1

ETV3 = molecular target: T12, ETV3 (Homo sapiens, UniProt P41162-2 1-143); settings: protein: recombinant; tags: N-terminal GST; dsDNA, one strand shown
T12 sequence: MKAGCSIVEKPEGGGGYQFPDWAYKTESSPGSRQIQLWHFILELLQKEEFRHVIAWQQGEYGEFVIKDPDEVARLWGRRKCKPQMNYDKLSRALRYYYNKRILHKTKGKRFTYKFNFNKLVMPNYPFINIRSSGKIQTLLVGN
Summary of the method: as §1

ETV6 = ETV6 (Homo sapiens, UniProt P41212 1-452); settings: protein: recombinant; tags: N-terminal GST; dsDNA, one strand shown
Chain of ETV6 (P41212 whole entry): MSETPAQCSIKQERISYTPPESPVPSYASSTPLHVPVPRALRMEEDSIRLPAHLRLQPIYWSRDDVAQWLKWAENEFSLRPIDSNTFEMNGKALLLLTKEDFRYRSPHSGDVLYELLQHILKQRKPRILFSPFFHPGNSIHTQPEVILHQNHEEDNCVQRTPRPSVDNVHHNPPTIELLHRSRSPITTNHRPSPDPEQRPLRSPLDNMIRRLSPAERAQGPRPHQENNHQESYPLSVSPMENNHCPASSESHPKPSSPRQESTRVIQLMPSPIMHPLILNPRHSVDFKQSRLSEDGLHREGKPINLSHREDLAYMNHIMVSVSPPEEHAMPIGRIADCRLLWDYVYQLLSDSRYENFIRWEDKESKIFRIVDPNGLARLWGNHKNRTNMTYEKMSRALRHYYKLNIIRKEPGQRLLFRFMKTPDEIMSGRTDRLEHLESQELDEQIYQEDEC
Summary of the method: as §1

ATTACT
binding signal (FEV): 1.27 fold enrichment (6-mer frequency, TF over GST control)
binding signal (ETV5): 1.23 fold enrichment (6-mer frequency, TF over GST control)
binding signal (HSF1): 1.66 fold enrichment (6-mer frequency, TF over GST control)
binding signal (SPIC): 1.38 fold enrichment (6-mer frequency, TF over GST control)
binding signal (ELF4): 1.19 fold enrichment (6-mer frequency, TF over GST control)
binding signal (ELK4): 1.39 fold enrichment (6-mer frequency, TF over GST control)
binding signal (ETV2): 1.48 fold enrichment (6-mer frequency, TF over GST control)
binding signal (ELF3): 1.39 fold enrichment (6-mer frequency, TF over GST control)
binding signal (CRX): 2.22 fold enrichment (6-mer frequency, TF over GST control)
binding signal (ETV1): 1.35 fold enrichment (6-mer frequency, TF over GST control)
binding signal (ERF): 1.37 fold enrichment (6-mer frequency, TF over GST control)
binding signal (ETV3L): 1.23 fold enrichment (6-mer frequency, TF over GST control)
binding signal (ETS2): 1.31 fold enrichment (6-mer frequency, TF over GST control)
binding signal (SPDEF): 1.26 fold enrichment (6-mer frequency, TF over GST control)
binding signal (ETV7): 1.25 fold enrichment (6-mer frequency, TF over GST control)
binding signal (ELF5): 1.25 fold enrichment (6-mer frequency, TF over GST control)
binding signal (ETV3): 1.29 fold enrichment (6-mer frequency, TF over GST control)
binding signal (ETV6): 1.37 fold enrichment (6-mer frequency, TF over GST control)
